Sampled rows, rich in hits. Any-hit rate of the full collection: about 3.4%.
MITF primary: human MITF inhibition, primary screen | inhibition, % at 2.6 µM | O75030 | AlphaScreen MITF homodimerization, bead proximity signal | hit rate 0.91% among 650,000; in the data active means inhibition above about 50%;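 further: 0% = vehicle wells with protein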
GPR151 ag: activators of human GPR151 | Q8TDV0 | PathHunter beta-arrestin GPR151 cells, luminescence | activation, % at 11.2 µM | hit rate 1% among 650,000 | AID 1508602; in the data active means activation above about 4.9%;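 further: 0% = median of compound wells and 100% = cells with positive control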
Target sequence (Q8TDV0 whole entry, looked up): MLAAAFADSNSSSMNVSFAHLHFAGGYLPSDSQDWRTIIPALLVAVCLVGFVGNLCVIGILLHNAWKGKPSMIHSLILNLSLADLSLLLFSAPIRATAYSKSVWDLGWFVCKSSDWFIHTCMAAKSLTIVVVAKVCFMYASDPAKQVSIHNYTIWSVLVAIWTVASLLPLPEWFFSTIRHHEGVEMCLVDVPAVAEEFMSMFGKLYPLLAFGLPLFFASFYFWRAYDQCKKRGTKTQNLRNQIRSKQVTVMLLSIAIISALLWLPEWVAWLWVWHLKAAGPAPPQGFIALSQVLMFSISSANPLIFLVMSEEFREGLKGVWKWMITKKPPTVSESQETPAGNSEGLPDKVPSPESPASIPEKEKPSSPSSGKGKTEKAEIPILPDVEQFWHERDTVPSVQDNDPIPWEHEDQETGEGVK
TEAD-YAP inh: TEAD-YAP interaction inhibition; hit rate 1.4% among 640,000; AID 1259422; inhibition, % at 9.12 µM; HEK-TIYL cells, TEAD-Gal4/YAP UAS-luciferase luminescence; in the data active means inhibition above about 32%;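 further: 0% = median of test compound wells and 100% = reference inhibitor wells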
FBW7 activator: human FBW7 E3 ligase activation, primary screen. hit rate 0.13% among 650,000. AlphaScreen FBW7–phospho-cyclin E peptide binding, activator screen. AID 1259310. Q969H0. normalized activity (activation), % at 26.1 µM; in the data active means normalized activity above about 1.9%;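 further: purified mutant Fbw7 with reduced substrate affinity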
GPR151 confirm: confirmation of human GPR151 activators. shares compounds with GPR151 ag. GPR151 PathHunter beta-arrestin cells, luminescence, 90 min; % of EA-reagent control over plate median. activation, % at 11.2 µM. 6,700 tested, under 10 active;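 active means mean percent activation across replicates above the confirmation screen cutoff of 4.91%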
GPR119 counter: counter-screen for GPR151 activators: effect on human GPR119 | shares compounds with GPR151 ag | GPR119 PathHunter beta-arrestin cells, luminescence, 90 min; 0 = compound-well median, 100 = enzyme-acceptor control | activation, % at 11.2 µM | hit rate 0.3% among 6,700;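 active means mean percent activation in the counterscreen above 29.09%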;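 further: counterscreen on off-target GPR119 to flag nonselective hits from the GPR151 activator screen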
Active calls of the source: *; . = not tested or not shown; ! = not active in a repeat.

SMILES	MITF primary	GPR151 ag	TEAD-YAP inh	FBW7 activator	GPR151 confirm	GPR119 counter
CCOC(=O)CSCC(=O)N1N=C(c2cccs2)CC1c1cccc(OC)c1OC (configuration not stated)	3	6.6*	5	0	0	8
Cc1ccc(CNC(=O)c2cc3c(s2)CS(=O)(=O)C3)cc1	-6	5.7*	-15	0	0	10
CCC(CC)CN1CCc2nnc(CCNC(=O)COc3ccccc3)n2CC1	15	5.1*	3	1	1	7
COc1ccc(S(=O)(=O)Nc2cccc(N(C)S(C)(=O)=O)c2)cc1OC	-3	7.8*	1	0	0	1
O=C(Nc1ccc(Br)cc1)c1ccc(N2C(=O)C3CCCCC3C2=O)cc1 (configuration not stated)	-6	0	-2	0	.	.
O=C(NCc1ccccc1)c1nn(C23CC4CC(CC(C4)C2)C3)cc1[N+](=O)[O-]	6	5.6*	7	0	-1	1
Fc1ccc(/C=N/c2nnc3n(/N=C/c4ccc(F)cc4)cnn23)cc1	-2	0	-4	0	.	.
COc1cccc(NC(=O)CSc2nnc(-c3cccnc3)n2-c2ccccc2C)c1	11	0	-2	0	.	.
COc1ccc(-n2ncc3c(=O)[nH]cnc32)cc1	12	-1	-2	1	.	.
C=CCn1c2ccccc2n2cc(-c3ccccc3)nc12	10	-2	-12	1	.	.
COc1cccc(C(=O)N/N=C(\C)CC(=O)Nc2ccc(Br)cc2)c1	9	0	-1	1	.	.
COc1ccc(O)c(C2NC(C)(C(=O)O)C3C(=O)N(c4ccccc4OC)C(=O)C23)c1 (configuration not stated)	0	5.1*	-7	0	1	4
CSCCCNC(=O)CC1C(=O)NCCN1C1Cc2ccccc2C1 (configuration not stated)	10	4.9*	4	0	0	0
CC(CC(=O)Nc1ccc(F)cc1Cl)S(=O)(=O)c1ccc2c(c1)OCC(=O)N2 (configuration not stated)	11	7.7*	1	0	0	-9
COc1cccc(NC(=O)c2cc(=O)c3ccccc3o2)c1	1	4.9*	-40	0	0	1
CCCCCCCC/C=C\CCCCCC(=O)O	9	8.7*	.	.	0	7
O=C1C(c2ccc(F)cc2)N(C2CCCCC2)C(=O)CN1C1CCCCCC1 (configuration not stated)	6	8.6*	11	1	3	9
COc1ccccc1NC(=O)CSc1nnc(COc2ccc(C)cc2)n1C	9	5.3*	5	0	-1	-6
COc1ccc(S(=O)(=O)Nc2cccc(Br)c2)cc1C	-1	13*	2	0	1	1
Cc1cccc(C2N(Cc3ccccc3)CCCN2Cc2ccccc2)n1	4	5.4*	-6	0	0	-4
COc1ccc(C(=O)N2CCC(N3CCC(C)CC3)CC2)cc1	28	6.5*	7	0	1	-1
COc1ccccc1CNC(=O)CSc1cc(C)[nH]c(=O)n1	-17	12*	1	0	0	7
O=c1[nH]c(=S)c2c(n1-c1ccccc1)CCC2	5	5.9*	6	0	1	9
COc1cc(NC(=O)CS(=O)(=O)c2ccc(C)cc2)cc(OC)c1OC	13	6.0*	2	0	0	-9
CC1=C(C(=O)Nc2ccc(Cl)cc2)C(c2ccc(Cl)cc2Cl)NC(=S)N1 (configuration not stated)	8	0	15	0	.	.
SMILES	MITF primary	GPR151 ag	TEAD-YAP inh	FBW7 activator	GPR151 confirm	GPR119 counter
CCOC(=O)c1ccc(NC(=O)CCSc2nc(N)c3c(C)c(C)sc3n2)cc1	1	6.8*	1	0	0	0
COc1ccc2c(=O)c(-c3ccc4c(c3)OCCCO4)coc2c1	18	-1	-23	0	.	.
COc1cc(/C=C2/C(=O)NC(=O)N(c3ccc(Cl)cc3)C2=O)cc(OC)c1O	12	16*	4	0	0	12
COc1ccc(CNS(=O)(=O)c2ccc3[nH]cc(C(=O)O)c(=O)c3c2)cc1	24	-1	8	0	.	.
COC(=O)C1=C(C)NC2=C(C(=O)CC(c3ccc(OC)cc3)C2)C1c1ccc(OC)c(Br)c1 (configuration not stated)	-15	0	7	0	.	.
Cc1ccc(S(=O)(=O)NC(=O)c2ccccc2)c(C)c1	-18	0	2	0	.	.
COC(=O)c1ccc(OCC2c3cc(OC)c(OC)cc3CCN2C(=O)CCC2CCCCC2)cc1 (configuration not stated)	0	0	-5	0	.	.
Cc1cccc2sc(N(Cc3ccccn3)C(=O)CCOc3ccccc3)nc12	-6	5.8*	-14	0	0	3
O=Cc1cc(Cl)ccc1OCC(=O)Nc1ccc(F)cc1	8	11*	-57	0	-1	3
Oc1ccc(Br)cc1/C=N/NC(=S)NCCN1CCOCC1	50	0	3	0	.	.
C/C(=N/NS(=O)(=O)c1ccc(C)cc1)c1c(O)c2ccccc2oc1=O	9	5.4*	9	0	-1	-11
Clc1nc(NC2CCN(Cc3ccccc3)CC2)c2ncn(-c3ccccc3)c2n1	-11	-2	-3	0	.	.
COc1ccc(CNC(=O)c2cnc3ccccn23)cc1	8	0	-11	0	.	.
O=C(NCc1ccccc1F)c1cc2cc(Br)ccc2oc1=O	0	5.9*	-1	0	0	7
Cc1nnsc1C(=O)N1C2CCC1CC(c1ccc(F)cc1)C2 (configuration not stated)	-19	12*	16	0	0	1
CC(=O)Nc1ccc(-n2c(C)cc(C=C3C(=O)N(C)C(=O)N(C)C3=O)c2C)cc1	-1	1	1	-1	.	.
COc1ccc(CCNc2cc(C)nc(N3CCOCC3)n2)cc1	2	1	-9	0	.	.
O=C(Nc1nccs1)c1cn(-c2ccccc2)nc1-c1ccc(Br)cc1	5	-1	17	0	.	.
CCC(=O)Nc1nc2n(n1)C(c1ccccc1)CC(c1ccc(Cl)cc1)N2 (configuration not stated)	12	-1	3	0	.	.
COc1ccccc1-n1c(=S)sc2c(=O)n(-c3ccccc3)c(SCC(=O)NC3CCCCC3)nc21	16	6.0*	-4	0	-1	-20
COc1cc(/C=C/c2ccncc2)ccc1OC(=O)c1cccs1	1	-1	-27	0	.	.
CN(C)c1ccc(/C=N/NC2NC(=O)C(CC(=O)O)S2)cc1 (configuration not stated)	1	-1	10	0	.	.
O=C(NCCN1CCCCC1)c1cccc(CN(C(=O)c2nc3ccc(-c4cn[nH]c4)cc3s2)C2CC2)c1	32	-1	4	1	.	.

Screening results deposited in PubChem by The Scripps Research Institute Molecular Screening Center.
